# Only some compounds are listed: those with a hit (about 4.7% of all), similar ones and a draw of the others.
# EBV LMP1 NFkB: inhibitors of Epstein-Barr LMP1-induced NF-kappaB reporter | LMP1-induced NF-kappaB luciferase reporter cells, luminescence | inhibition, % at 12.5 µM | 0.69% of 350,000 active; in the data active = inhibition above about 41%; inconclusive = no clear call, values can overlap the other calls;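 also: 0% = neutral control wells and 100% = reference inhibitor control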
# HSP90 inh: HSP90 refolding inhibition in rabbit reticulocyte lysate; luciferase refolding luminescence, 3 h; inhibition, % at 5.6 µM; 0.91% of 290,000 active;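 active = inhibition above the screen-wide mean plus 3 SD, computed separately per campaign, cut at about 16% in these data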;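 also: 0% = DMSO wells and 100% = 60 µM geldanamycin wells; inhibitors lower the luminescence because luciferase stays unfolded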
# HSF1 activator: increases HSF-1 driven luciferase reporter signal | NIH3T3-HGL HSF-1 luciferase reporter, MG132, 8 h; 100% = twice DMSO control signal | activation, % at 9 µM | 1.7% of 300,000 active | AID 504408;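 active = mean replicate activation of at least 50% with a set share of replicates each reaching 50%; inconclusive = only one of those two conditions met; inactive = mean below 50% and too few replicates reaching it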;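 also: 0% = median of the neutral control wells and 100% = twice that signal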
# TROY NFkB inh: TROY signaling inhibition; Q293 LMP1-TROYcd NF-kB luciferase reporter, 4 h; 0.98% of 360,000 active; AID 1347056; inhibition, % at 10 µM;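 active = compounds whose plate-normalised and pattern-corrected inhibition of the luciferase reporter signal at the single screening dose is 50% or more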
# HSF1 inh: HSF1 inhibition; NIH3T3-HGL HSE-luciferase, MG132-induced, luminescence 8 h; hits give low values; AID 2098; activity change, negative = inhibition, % at 7.5 µM (by protocol); 0.77% of 300,000 active;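 active = more than half of replicate wells show activity change below -50%, luminescence cut by over half; inconclusive = some wells, but at most half, below -50%; inactive = no replicate well below -50%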;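 also: luciferase reports HSF-1 transcriptional activity via heat shock element; 0% = median of DMSO wells and -100% = zero luminescence signal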
# TWEAK Fn14 block: inhibitors of TWEAK-Fn14 interaction signaling. 2% of 360,000 active. inhibition, % at 10 µM. TWEAK-stimulated Fn14 reporter cells, luciferase luminescence, 8 h. AID 1159606; in the data active = inhibition above about 50%
# Numbers without * were called inactive; ? = inconclusive; / = no result given.
SMILES,EBV LMP1 NFkB,HSP90 inh,HSF1 activator,TROY NFkB inh,HSF1 inh,TWEAK Fn14 block
COc1cccc(N(C(=O)c2nc3nccc(C)n3n2)c2nc3ccccc3s2)c1,-42,-3,121*,-64,69,-21
COc1cc([N+](=O)[O-])cc(/C=C2/SC(=S)N(Cc3ccccc3)C2=O)c1O,21,-2,-8,48,-4,70*
NS(=O)(=O)c1ccc(CCNC(=O)c2cc(-c3ccccc3)nc3ccccc23)cc1,7,-5,64*,-5,21,12
COc1ccc(/C=C2\COc3ccccc3C2=O)cc1OC,2,4,-1,-2,-11,54*
CNC(=O)Nc1ccccc1F,-1,7,24,-4,-7,-3
Cc1ccc(/C=N/Nc2cn[nH]c(=O)n2)o1,-5,5,-2,-26,-8,7
COCCNC(=O)C1(C)CCN(C(=O)c2sc(-c3ccccc3)nc2C)C1 (stereo not given),/,/,/,-21,/,0
CCCNC(=O)C1(C)CCN(C(=O)Cc2ccc3ccccc3c2)C1 (stereo not given),/,/,/,6,/,5
CC1(C(=O)NCc2cccs2)Cc2c(-c3cccc(C(F)(F)F)c3)ccnc2O1 (stereo not given),/,/,/,21,/,22
CCN1C(=O)c2cccc3c(S(=O)(=O)Nc4ncccc4C)ccc1c23,1,1,89*,2,41,22
O=C(CN(C(=O)c1csnn1)c1ccc(F)c(Cl)c1)NCc1ccccc1,-2,-4,-10,-8,2,9
CCSc1nnc(NC(=O)CCn2c(=O)oc3ccccc32)s1,79*,/,6,-4,7,6
Cc1cc(C)cc(NC(=O)N2CCN(Cc3ccc4c(c3)OCO4)CC2)c1,-5,1,-63,7,-58*,5
CCCCN(C=O)c1c(CC)nc2c(OCc3ccc(Cl)cc3)cccn12,/,/,/,-16,/,13
CSc1ccccc1NC(=O)CN(C)C(=O)CNC(=O)c1ccc(Oc2ccccc2)cc1,-6,/,/,-17,/,-3
O=C(Nc1ccc2c(c1)OCO2)NC1(C(F)(F)F)Oc2ccccc2O1,-8,-2,20,-2,5,-26
[O-][N+](=Cc1ccccc1)CC1(O)CCCCC1,-5,/,/,3,/,-33
O=C(C1CC(=O)N(c2ccc3c(c2)OCCO3)C1)N1CCN(S(=O)(=O)c2ccc(F)cc2)CC1 (stereo not given),53*,/,/,0,/,3
CCC1CSC(Nc2ccc(C(=O)/C=C/c3ccc(Br)cc3)cc2)=N1 (stereo not given),4,2,25,-16,3,57*
COc1cc2oc(=O)cc(-c3ccc(-c4ccc(N(C)C)cc4)cc3)c2c(OC)c1OC,42*,/,/,71*,/,92*
COc1ccc(C=NNc2ccc(S(=O)(=O)Nc3ccccc3C(=O)O)cc2[N+](=O)[O-])c(OC)c1,-2,/,/,59*,/,-52
O=C(Nc1ccccc1Cl)OCC#CCOC(=O)Nc1ccccc1Cl,7,/,/,-9,/,-18
OC[C@@H]1CN(Cc2ccc(-c3ccccc3)cc2)C[C@H](n2cnc3c(NCc4ccc(F)cc4)ncnc32)O1,/,/,/,50*,/,88*
O=C1N/C(=C/c2ccc(N3CCOCC3)o2)C(=O)N1c1cccc(Cl)c1,-2,-2,125*,17,95,45
O=C(CCN1C(=O)NC2(CCCC2)C1=O)Nc1ccc(-c2nc3ccccc3s2)cc1,-2,/,/,43,/,60*
SMILES,EBV LMP1 NFkB,HSP90 inh,HSF1 activator,TROY NFkB inh,HSF1 inh,TWEAK Fn14 block
Cc1cccnc1C(NC(=O)C1CCN(Cc2cn(C)c3ccccc23)CC1)c1ccc(Cl)cc1 (stereo not given),/,/,/,12,/,20
c1ccc(CCCCc2ccncc2)cc1,-6,/,/,-11,/,-12
CC(C)[C@@H]1Cc2[nH]n(C)c(=O)c2[C@H](c2ccc(Cl)cc2)O1,/,/,/,-12,/,-25
COC(=O)c1nc(NNC(=O)c2ccccc2)sc1-c1ccccc1,-4,4,25,-6,2,82*
COc1ccc(C(=O)c2cc(OC)c(OC)c(OC)c2)cc1OC,10,/,/,14,/,1
Cc1ccc(N(CCC#N)C(=O)CCl)cc1C,2,5,-16,3,1,56*
